Screening results deposited in PubChem by National Center for Advancing Translational Sciences (NCATS).
Sampled rows, rich in hits. Any-hit rate of the full collection: about 6%.
DRD3 agonist: activates the human D3 dopamine receptor; D3R DiscoveRx beta-arrestin cells, luminescence, 90 min; max activation, %; actives 0.58% (n = 410,000); in the data active means max activation above about 30%; further: 0% is about no effect
Target sequence (P35462 whole entry, looked up): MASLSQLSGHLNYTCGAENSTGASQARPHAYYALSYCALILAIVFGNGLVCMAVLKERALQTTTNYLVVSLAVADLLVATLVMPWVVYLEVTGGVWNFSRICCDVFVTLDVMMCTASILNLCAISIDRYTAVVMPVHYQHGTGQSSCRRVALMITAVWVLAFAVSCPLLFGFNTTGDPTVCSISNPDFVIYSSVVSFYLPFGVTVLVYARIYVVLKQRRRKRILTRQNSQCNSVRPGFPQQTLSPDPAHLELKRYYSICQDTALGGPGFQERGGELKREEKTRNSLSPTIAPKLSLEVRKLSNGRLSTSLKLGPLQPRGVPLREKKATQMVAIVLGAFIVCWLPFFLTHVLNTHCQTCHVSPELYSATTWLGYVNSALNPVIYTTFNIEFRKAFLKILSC
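Agonist mode: compounds and dopamine controls were applied to plated cells for 90 min at 37 degrees C after an overnight attachment at 1500 cells/well. Luminescent read-out followed 30 - 60 minutes at room temperature with DiscoveRx detection reagent.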
D3 antag: antagonists of human D3 dopamine receptor; P35462; D3R cells, DiscoveRx beta-arrestin luminescence, antagonist mode; hits give low values; max response, negative = inhibition, %; actives 2.5% (n = 360,000); in the data active means max response below about -50%; further: on the % scale 0 is the no-effect control and ±100 the full control effect
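Cells plated overnight at 1500 cells/well, then exposed to library compounds with dopamine controls for 90 minutes at 37 degrees C. DiscoveRx reagent added for 30–60 minutes at room temperature; luminescence read, quantitative HTS format.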
D1 potentiator: human D1 dopamine receptor positive modulation; P21728; HEK293 TREx D1 cells, calcium flux, dopamine EC20 potentiation; potentiation, % at 10 µM; actives 0.036% (n = 360,000); AID 504651; in the data active means potentiation above about 30%; further: 0% is about no effect
D1 antagonist: blocks dopamine activation of the human D1 receptor | HEK293 TREx D1 cells, calcium flux, dopamine EC80; hits give low values | activity change, negative = inhibition, % at 10 µM | actives 3.2% (n = 360,000) | AID 504652; in the data active means activity change below about -30%; further: on the % scale 0 is the no-effect control and ±100 the full control effect
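Tetracycline-induced HEK293 T-REx cells with force-coupled D1 receptor were loaded with a no-wash calcium dye. Compound was added after a 10 s baseline and read kinetically for 180 s; EC80 dopamine was then added and calcium flux followed another 180 s.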
D1 agonist: human D1 receptor agonism; activation, % at 2 µM; HEK293 T-REx D1 cells, calcium flux, agonist mode; AID 504660; actives 1% (n = 360,000); in the data active means activation above about 30%; further: 0% is about no effect
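Tetracycline-induced HEK293 TREx D1 cells, force-coupled to calcium signalling, were dye-loaded with a no-wash calcium kit. Compound was pin-added after a 10 s baseline. Fluorescence was read kinetically at 1 cycle/s for 180 s, with calcium rises flagged as agonism.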
* = called active by the depositor.

CC(C)OC(=O)c1cc2c(OCC(O)CNC(C)(C)C)cccc2[nH]1 (configuration not stated) was read as DRD3 agonist -13.
Cn1c(=O)c2ccccc2n(CC(=O)NC2CCCCC2)c1=O was read as DRD3 agonist -8, D3 antag -4, D1 potentiator -4, D1 antagonist 2 and D1 agonist 0.
COCCN(C(=O)COC(=O)C1CCCCC1)c1c(N)n(Cc2ccccc2)c(=O)[nH]c1=O was read as DRD3 agonist 5 and D3 antag -10.
For COc1ccccc1OCCCN1CCC(C(O)(c2ccccc2)c2ccccc2)CC1 the results were DRD3 agonist -16 and D3 antag -85*.
Screening Cc1cc(C(C)(C)C)ccc1OCCn1ccnc1 returned DRD3 agonist 2, D3 antag -64*, D1 potentiator -6, D1 antagonist -6 and D1 agonist 9.
CCCCn1nnnc1C(c1ccccc1OC(F)(F)F)N1CCN(C/C=C/c2ccccc2)CC1 (configuration not stated) was read as DRD3 agonist -11 and D3 antag -59*.
For Cc1nc(-n2[nH]c3c(c2=O)CCCC3)[nH]c(=O)c1Cc1ccccc1 the results were DRD3 agonist -14, D3 antag -61*, D1 potentiator 1, D1 antagonist -3 and D1 agonist 61*.
Screening CCOC(=O)Cc1csc(NC(=O)c2cccc([N+](=O)[O-])c2)n1 returned DRD3 agonist -8, D3 antag -5, D1 potentiator -10, D1 antagonist -31* and D1 agonist 9.
For CCOC(=O)C1CCCN(C(=O)c2cc3nc(-c4cccc(OC)c4)cc(C(F)(F)F)n3n2)C1 (configuration not stated) the results were DRD3 agonist 52*, D3 antag 50, D1 potentiator -5, D1 antagonist 1 and D1 agonist 1.
O=C(CSc1nccn1Cc1ccc(Cl)cc1)NC1CCCC1 was read as DRD3 agonist -8, D1 potentiator -3, D1 antagonist 3 and D1 agonist 1.
Screening Cc1cccc(NC(=O)CNC(=O)c2ccc(S(=O)(=O)NCc3ccco3)cc2)c1C returned DRD3 agonist -4 and D3 antag -7.
CCCCOc1ccc(C(=O)CCN2CCCCC2)cc1 was read as DRD3 agonist -44, D3 antag -56*, D1 potentiator -4, D1 antagonist -35* and D1 agonist 4.
For O=C(Cn1cnc2c(cnn2-c2ccc(Cl)cc2)c1=O)N1CCN(c2ccccc2)CC1 the results were DRD3 agonist 13, D3 antag -12, D1 potentiator -8, D1 antagonist -32* and D1 agonist 2.
`Cc1ccc(Cl)cc1NC(=O)c1cc2ccccc2cc1O` gave DRD3 agonist 36*, D3 antag 27, D1 potentiator -9, D1 antagonist -45* and D1 agonist 27.
`CCCCNc1c(-c2ccc(SC3CCCCC3)c(OC)c2)nc2ccc(C)cn12` gave DRD3 agonist -10 and D3 antag 152.
COC(=O)C1CCN(Cc2cc(=O)oc3cc(C)c(Cl)cc23)CC1 was read as DRD3 agonist 95*, D3 antag 4, D1 potentiator -4, D1 antagonist 4 and D1 agonist 4.
For CCc1nc2c(OCc3ccc(Cl)cc3)cccn2c1N(C)C(=O)c1ccco1 the results were DRD3 agonist -16 and D3 antag -51*.
O=C1NC[C@@H](CCCCN2C[C@H](Cc3ccc(O)cc3)N(CCc3ccc(O)cc3)C(=O)C2=O)N(CCc2ccc(O)cc2)C1=O was read as DRD3 agonist 2 and D3 antag 3.
C[C@@H]1Cc2c(O)c(O)cc(O)c2C(=O)O1 was read as DRD3 agonist 28, D3 antag -9, D1 potentiator 12, D1 antagonist 7 and D1 agonist 2.
`CN1OC[C@@H]2CN(C(=O)NC3CCCCC3)[C@H](c3ccc(N4CCCCC4)cc3)C[C@@H]21` gave DRD3 agonist 2 and D3 antag 0.
For CCCOc1ccc(-c2cc(C(F)(F)F)c(C#N)c(SCCC(=O)O)n2)cc1 the results were DRD3 agonist 2, D1 potentiator -2, D1 antagonist -10 and D1 agonist 9.
Screening CC(=O)Nc1ccc(-c2ccnc3c2CC(C)(C(=O)NCc2ccco2)O3)cc1 (configuration not stated) returned DRD3 agonist 2 and D3 antag 14.
Screening CCOC(=O)C1CCCN(C(=O)CC(C)c2ccccc2)C1 (configuration not stated) returned DRD3 agonist 2, D3 antag -13, D1 potentiator 4, D1 antagonist -33* and D1 agonist 5.
For CCOC(=O)c1sc2nc(CC(=O)OC)nc(N(C)CCc3ccccn3)c2c1C the results were DRD3 agonist 4, D3 antag 1, D1 potentiator -8, D1 antagonist -30* and D1 agonist 0.
CC1CCN(c2nc(-c3ccccc3)c(C#N)c(=O)[nH]2)CC1 was read as DRD3 agonist -8, D3 antag inconclusive, D1 potentiator -8, D1 antagonist -39* and D1 agonist 1.
COc1ccc(NC(=O)Nc2cccs2)cc1Cl was read as DRD3 agonist -1, D3 antag -63*, D1 potentiator -4, D1 antagonist -11 and D1 agonist 14.
`CC(=C(CCOC(=O)C(C)C)SSC(CCOC(=O)C(C)C)=C(C)N(C=O)Cc1cnc(C)nc1N)N(C=O)Cc1cnc(C)nc1N` gave DRD3 agonist -5.
Screening CCCS(=O)(=O)NC(=O)C1(C)CCN(C(=O)COc2ccc(Cl)cc2Cl)C1 (configuration not stated) returned DRD3 agonist 76* and D3 antag 14.
`CC(C)(C)OC(=O)N1CCC(c2c(C(=O)Nc3ccc4c(c3)OCCO4)cnn2-c2ccc(F)cc2F)CC1` gave DRD3 agonist 3, D1 potentiator 3, D1 antagonist -35* and D1 agonist 3.
